These results are taken from PubChem BioAssay.

A short description of experiment [1]: yeast TOR pathway RPL19A-GFP modulators, primary screen, cell-based, S. cerevisiae, multiplex flow cytometry (AID 1862; in the data active = percent of DMSO control GFP below about 86%;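 also: lower values mimic rapamycin by blocking the RPL19A rise seen in DMSO cells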). Conditions: S. cerevisiae RPL19A-GFP strain, flow cytometry fluorescence, 3 h; at 10 µM; stronger effect = lower value. (In general: Flow cytometry measures light scatter and fluorescence of single cells or particles in a stream.)
Experiment [2] is described as follows: modulators of MEP2-GFP levels in yeast, primary screen, S. cerevisiae, multiplex flow cytometry (AID 1867).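 Also: median GFP channel fluorescence of barcode-gated MEP2-GFP cells measured by flow cytometry.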 Conditions: S. cerevisiae MEP2-GFP strain, 3 h, at 10 µM, stronger effect = higher value, 100% means same as DMSO wells.
A short description of experiment [3]: modulators of CIT2-GFP expression in yeast, primary screen, S. cerevisiae, GFP fusion, multiplex flow cytometry (AID 1870;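 active = percent response above a set limit, the screen-wide mean plus 3 SD, cut at about 130% in these data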;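 also: barcoded CIT2-GFP strain pooled with four other GFP strains with rapamycin as positive control; median GFP fluorescence per well over plate mean of DMSO wells so 100% = DMSO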). Conditions: 3 h, at 10 µM, stronger effect = higher value.
The nature of experiment [4]: modulators of LAP4-GFP expression in yeast, primary screen, S. cerevisiae, multiplex flow cytometry (AID 1873;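 active = GFP signal, as percent of the solvent control, above the screen mean plus 3 SD, about 149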). The conditions noted are these: 3 h, at 10 µM, stronger effect = higher value.
The nature of experiment [5]: modulators of AGP1-GFP expression in yeast TOR pathway, primary screen, cell-based, multiplex flow cytometry, S. cerevisiae (AID 1887;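 active = GFP signal above the screen-wide mean plus 3 SD, that is over about 124.5% of the solvent control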;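 also: AGP1-GFP fusion strain of S. cerevisiae within a five-strain barcoded multiplex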). Conditions: 3 h, at 10 µM, stronger effect = higher value.
Experiment [6] can be described thus: inhibitors of CD8+ T cell-vesicle binding, pilot screen, LFA-1/ICAM-1 modulator project, MLPCN validation set, flow cytometry (AID 2523;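 active = response below a set limit, under 55% cells CD8-positive and vesicle-bound, and CD8 cells' 90th-percentile brightness under 279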;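 as to vesicle binding response: mean PE anti-B7-1 fluorescence of CD8+ cells relative to row control; 100% = QL9-loaded vesicles with DMSO vehicle in the same plate row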). The conditions noted are these: 2C mouse CD8+ T cells, at 7 µM, stronger effect = lower value; double positive events: measured here: CD8+/vesicle+ event percentage.
For experiment [7], the target named is Integrin beta-1 (Homo sapiens) + Integrin alpha-4 (Homo sapiens) (UniProt P13612+P05556). Put plainly: inhibition of HUTS-21 binding to VLA-4, pilot screen, VLA-4 allosteric modulator project, U937 cells, HUTS-21 mAb, flow cytometry, validation set (AID 2674;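 active = inhibition above 50%, about 3 SD of the validation set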;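 also: antibody binding induced by the VLA-4 ligand LDV present at three times its Kd; 0% = LDV ligand with antibody and no compound and 100% = antibody without LDV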). Conditions: HUTS-21 LIBS mAb binding, at 6.7 µM, stronger effect = higher value, binding induced by LDV ligand.
Chain of Integrin beta-1 (Homo sapiens) + Integrin alpha-4 (Homo sapiens) (P05556 whole entry, looked up): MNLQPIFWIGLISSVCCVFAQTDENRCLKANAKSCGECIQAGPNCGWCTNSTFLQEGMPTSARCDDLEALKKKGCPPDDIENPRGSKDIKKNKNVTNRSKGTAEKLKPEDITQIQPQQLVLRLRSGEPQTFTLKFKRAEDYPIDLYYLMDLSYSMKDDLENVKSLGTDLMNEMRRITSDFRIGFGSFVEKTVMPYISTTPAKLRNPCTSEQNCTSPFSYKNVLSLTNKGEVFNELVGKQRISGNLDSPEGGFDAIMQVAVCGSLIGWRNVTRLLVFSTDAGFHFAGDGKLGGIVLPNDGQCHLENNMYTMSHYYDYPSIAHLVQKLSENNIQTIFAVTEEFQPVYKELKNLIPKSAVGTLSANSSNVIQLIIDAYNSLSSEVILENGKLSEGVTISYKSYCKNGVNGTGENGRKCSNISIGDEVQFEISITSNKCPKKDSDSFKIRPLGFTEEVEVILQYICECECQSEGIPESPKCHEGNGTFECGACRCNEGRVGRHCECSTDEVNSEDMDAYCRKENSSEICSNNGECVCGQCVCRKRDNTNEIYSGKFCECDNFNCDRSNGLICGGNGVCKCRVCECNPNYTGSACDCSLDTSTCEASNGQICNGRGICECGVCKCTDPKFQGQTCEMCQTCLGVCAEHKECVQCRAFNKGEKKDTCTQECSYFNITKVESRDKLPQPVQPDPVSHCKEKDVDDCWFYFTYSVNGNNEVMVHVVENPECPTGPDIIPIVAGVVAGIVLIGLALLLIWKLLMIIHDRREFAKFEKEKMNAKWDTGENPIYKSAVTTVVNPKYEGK
Chain of Integrin beta-1 (Homo sapiens) + Integrin alpha-4 (Homo sapiens) (P13612 whole entry, looked up): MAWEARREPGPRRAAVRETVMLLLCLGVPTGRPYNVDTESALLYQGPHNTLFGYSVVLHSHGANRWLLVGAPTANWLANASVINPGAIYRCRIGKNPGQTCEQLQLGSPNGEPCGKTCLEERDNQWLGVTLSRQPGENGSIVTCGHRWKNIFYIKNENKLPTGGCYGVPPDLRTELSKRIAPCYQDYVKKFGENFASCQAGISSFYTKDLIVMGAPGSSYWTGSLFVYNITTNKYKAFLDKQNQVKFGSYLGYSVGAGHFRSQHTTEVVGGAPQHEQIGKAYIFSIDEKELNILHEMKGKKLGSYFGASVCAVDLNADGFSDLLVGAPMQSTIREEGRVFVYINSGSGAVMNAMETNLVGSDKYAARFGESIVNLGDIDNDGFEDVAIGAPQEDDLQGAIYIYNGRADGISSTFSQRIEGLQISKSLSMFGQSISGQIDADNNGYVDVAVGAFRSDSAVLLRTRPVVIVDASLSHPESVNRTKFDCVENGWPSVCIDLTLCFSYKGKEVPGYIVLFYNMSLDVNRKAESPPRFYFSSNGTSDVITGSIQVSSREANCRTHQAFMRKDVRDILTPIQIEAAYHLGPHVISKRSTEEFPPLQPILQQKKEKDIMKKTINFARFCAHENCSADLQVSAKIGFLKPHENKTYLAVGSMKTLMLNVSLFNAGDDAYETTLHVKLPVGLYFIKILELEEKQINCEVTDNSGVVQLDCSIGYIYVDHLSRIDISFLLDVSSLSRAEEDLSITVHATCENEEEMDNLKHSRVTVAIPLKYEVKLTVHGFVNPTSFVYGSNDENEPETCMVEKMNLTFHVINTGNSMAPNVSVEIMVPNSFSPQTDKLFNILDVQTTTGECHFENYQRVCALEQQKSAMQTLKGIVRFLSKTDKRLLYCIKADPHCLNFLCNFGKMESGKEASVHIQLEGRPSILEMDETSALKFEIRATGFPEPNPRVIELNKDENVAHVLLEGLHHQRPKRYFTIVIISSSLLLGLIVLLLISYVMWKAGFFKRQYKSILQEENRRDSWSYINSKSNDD

Experiment [8] in a line: superoxide lowering in aged yeast cells, pilot screen, validation compound set (AID 2706;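 active = superoxide response below 65% of plate, a cut near 3 SD across the whole screen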;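 also: yeast exposed to compound for one week at 30 degrees C before staining; 100% = mean of all compound wells on the same plate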). Conditions: S. cerevisiae aging, superoxide DHE fluorescence; at 10 µM; stronger effect = lower value.
Experiment [9] concerns the target Beta-adrenergic receptor kinase 1 (Homo sapiens) (UniProt P25098). The experiment can be described thus: GRK2 binders displacing RNA aptamer, biochemical, validation, human GRK2, bead flow cytometry (AID 488806;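 active = aptamer binding inhibition above 30%, about 3 SD of noise from non-fluorescent compounds; inactive = inhibition at or below 30%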). The conditions noted are these: bead-bound GRK2, FAM-aptamer displacement, at 10 µM, stronger effect = higher value.
The target in experiment [10] is Beta-2 adrenergic receptor (Homo sapiens) (UniProt P07550). Put plainly: beta2AR agonists driving receptor internalization, pilot screen, cell-based, FAP fluorogen, flow cytometry, validation set (AID 504459;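 active = percent response above 42, roughly 3 SD of non-fluorescent test compounds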;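 also: agonist-driven loss of surface beta2AR via internalization measured by FAP dye flow cytometry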). The conditions noted are these: Am2.2-beta2AR cells, FAP surface receptor flow cytometry; at 10 µM; stronger effect = higher value.
Chain of Beta-2 adrenergic receptor (Homo sapiens) (P07550 whole entry, looked up): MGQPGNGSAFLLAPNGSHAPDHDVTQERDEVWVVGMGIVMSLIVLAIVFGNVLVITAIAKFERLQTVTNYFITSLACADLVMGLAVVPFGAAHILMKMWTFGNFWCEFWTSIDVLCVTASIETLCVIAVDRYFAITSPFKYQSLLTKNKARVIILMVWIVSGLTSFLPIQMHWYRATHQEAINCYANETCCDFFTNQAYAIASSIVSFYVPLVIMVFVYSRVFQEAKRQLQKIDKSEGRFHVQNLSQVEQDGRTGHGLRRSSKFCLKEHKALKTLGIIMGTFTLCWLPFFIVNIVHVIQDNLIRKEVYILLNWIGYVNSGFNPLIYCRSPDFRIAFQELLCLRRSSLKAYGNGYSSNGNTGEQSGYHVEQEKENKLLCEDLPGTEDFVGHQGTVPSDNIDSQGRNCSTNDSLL
Experiment [11] concerns the target AP-2 complex subunit beta (Homo sapiens) (UniProt P63010). The experiment can be described thus: inhibitors of arrestin peptide binding to AP2, pilot screen, biochemical, validation set, GST-AP2 beads, flow cytometry (AID 504541;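 active = inhibition above 54%, about 3 SD of non-fluorescent compounds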;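 also: AP2 carries R879A mutation and is captured from E. coli lysate; bead-bound FITC arrestin peptide fluorescence measuring arrestin peptide binding to AP2; 0% = DMSO wells and 100% = excess unlabeled arrestin peptide control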). The conditions noted are these: FITC arrestin peptide, at 10 µM, stronger effect = higher value, AP2 beta2 appendage fragment, R879A mutant.
A short description of experiment [12]: yeast V-ATPase proton transport modulators, S. cerevisiae, pHLuorin, HTS validation (AID 504600; in the data active = response above about 15%;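 also: plate controls were DMSO for no effect and reference compound for full effect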). The conditions noted are these: S. cerevisiae pHLuorin cytosolic pH, at 10 µM, stronger effect = higher value.
Experiment [13] relates to anti-desmoglein-3 scFv antibody binding to human DSG3. Put plainly: inhibitors of anti-DSG3 scFv binding to DSG3, pilot screen, biochemical, validation compound set, bead-based, flow cytometry (AID 588368;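 active = binding below the plate cutoff, the plate median minus 3 SD, with a reading above zero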;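 also: signal is the median channel fluorescence of bead-bound GFP antibody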). Conditions: Protein G beads, DSG3-Fc, scFv-GFP binding, at 10 µM, stronger effect = lower value.
A short description of experiment [14]: inhibitors of fungal efflux pumps CDR1, CDR2, MDR1, pilot screen, validation compound set, multiplex, phenotypic (AID 588506;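 active = efflux inhibition above 0.42, the validation set average plus 4 SD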;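 also: Nile Red retained in cells so higher fluorescence means more efflux inhibition; 0 = negative control wells and 1 = enniatin B 25 µM full block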). Conditions: S. cerevisiae pump-expressing triplex, Nile Red efflux flow cytometry; at 10 µM; stronger effect = higher value; the pumps come from Candida albicans.
In experiment [15] the target is ATP-binding cassette sub-family B member 6 (Homo sapiens) (UniProt Q9NP58). Put plainly: ABCB6 transporter inhibitors, pilot screen, K562-ABCB6 cells, flow cytometry, validation set (AID 588550;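 active = inhibition above the screen-wide mean plus 3 SD, about 51%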;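 also: 0% = DMSO wells and 100% = benzethonium chloride 70 µM positive control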). The conditions noted are these: K562-ABCB6 porphyrin accumulation, 1 h, at 10 µM, stronger effect = higher value.
Chain of ATP-binding cassette sub-family B member 6 (Homo sapiens) (Q9NP58 whole entry, looked up): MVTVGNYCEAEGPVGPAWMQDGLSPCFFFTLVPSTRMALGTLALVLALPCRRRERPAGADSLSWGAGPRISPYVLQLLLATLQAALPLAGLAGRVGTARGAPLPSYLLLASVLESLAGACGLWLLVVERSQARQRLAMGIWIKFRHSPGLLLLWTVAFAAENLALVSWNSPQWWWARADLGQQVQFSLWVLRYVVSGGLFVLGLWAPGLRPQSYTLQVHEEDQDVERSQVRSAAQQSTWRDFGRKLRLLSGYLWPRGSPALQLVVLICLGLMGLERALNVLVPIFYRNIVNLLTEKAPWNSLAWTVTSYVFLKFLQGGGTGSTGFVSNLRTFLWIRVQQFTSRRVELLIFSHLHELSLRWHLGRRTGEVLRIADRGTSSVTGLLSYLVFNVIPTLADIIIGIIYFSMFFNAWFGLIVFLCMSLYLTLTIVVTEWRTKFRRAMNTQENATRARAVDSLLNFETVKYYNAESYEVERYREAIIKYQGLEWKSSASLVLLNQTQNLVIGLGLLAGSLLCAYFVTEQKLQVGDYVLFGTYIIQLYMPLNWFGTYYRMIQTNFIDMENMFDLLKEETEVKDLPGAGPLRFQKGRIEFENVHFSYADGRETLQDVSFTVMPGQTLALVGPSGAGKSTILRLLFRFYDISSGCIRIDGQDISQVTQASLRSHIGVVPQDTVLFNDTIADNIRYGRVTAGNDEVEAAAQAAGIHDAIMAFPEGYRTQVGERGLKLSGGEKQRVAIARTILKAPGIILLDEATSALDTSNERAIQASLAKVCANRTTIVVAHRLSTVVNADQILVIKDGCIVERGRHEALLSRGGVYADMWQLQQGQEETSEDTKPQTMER
The nature of experiment [16]: promoters of myeloid differentiation in arrested cells, primary screen, cell-based, GFP/MAC1 double positive, flow cytometry, validation set (AID 588685;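 active = differentiation response of at least 50%, scaled between solvent and reference control, from cells with both markers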;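 also: compound exposure lasts four days before antibody staining and flow analysis; 0% = DMSO wells and 100% = 5 µM fulvestrant positive control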). Conditions: ER-HoxA9 marrow cells, stronger effect = higher value, normalized: vehicle 0, fulvestrant 100.

What is called inhibition is the change of the read-out against control, counted positive when it falls.

Records with an inconclusive call do not appear. Activity calls are given as the source filed them.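 The calls were made as follows, unless noted: active = GFP response, as percent of the DMSO control, above the screen-wide mean plus 3 SD, about 139; inconclusive = no response measured because the compound's own fluorescence interfered; inactive = the rest.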

Chain of Beta-adrenergic receptor kinase 1 (Homo sapiens) (P25098 whole entry, looked up): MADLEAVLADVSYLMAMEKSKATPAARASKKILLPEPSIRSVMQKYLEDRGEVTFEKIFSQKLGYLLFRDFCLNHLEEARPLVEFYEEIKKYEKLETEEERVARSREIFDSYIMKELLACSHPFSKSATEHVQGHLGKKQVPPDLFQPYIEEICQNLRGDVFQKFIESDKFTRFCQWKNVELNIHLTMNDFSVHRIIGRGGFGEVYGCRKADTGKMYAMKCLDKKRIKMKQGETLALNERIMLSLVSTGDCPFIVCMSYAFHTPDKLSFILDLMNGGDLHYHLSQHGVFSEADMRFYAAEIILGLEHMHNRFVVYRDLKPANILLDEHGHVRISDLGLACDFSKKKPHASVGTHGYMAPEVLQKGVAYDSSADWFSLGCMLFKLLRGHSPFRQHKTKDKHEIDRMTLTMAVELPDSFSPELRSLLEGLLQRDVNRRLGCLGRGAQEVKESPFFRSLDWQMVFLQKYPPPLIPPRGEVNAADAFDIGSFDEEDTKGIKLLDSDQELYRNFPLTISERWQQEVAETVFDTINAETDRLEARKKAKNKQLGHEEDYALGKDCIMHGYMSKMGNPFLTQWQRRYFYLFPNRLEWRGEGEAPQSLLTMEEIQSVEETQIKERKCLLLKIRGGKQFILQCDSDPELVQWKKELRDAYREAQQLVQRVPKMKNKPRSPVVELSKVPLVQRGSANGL
Chain of AP-2 complex subunit beta (Homo sapiens) (P63010 whole entry, looked up, the tested form may be a part, one chain of several): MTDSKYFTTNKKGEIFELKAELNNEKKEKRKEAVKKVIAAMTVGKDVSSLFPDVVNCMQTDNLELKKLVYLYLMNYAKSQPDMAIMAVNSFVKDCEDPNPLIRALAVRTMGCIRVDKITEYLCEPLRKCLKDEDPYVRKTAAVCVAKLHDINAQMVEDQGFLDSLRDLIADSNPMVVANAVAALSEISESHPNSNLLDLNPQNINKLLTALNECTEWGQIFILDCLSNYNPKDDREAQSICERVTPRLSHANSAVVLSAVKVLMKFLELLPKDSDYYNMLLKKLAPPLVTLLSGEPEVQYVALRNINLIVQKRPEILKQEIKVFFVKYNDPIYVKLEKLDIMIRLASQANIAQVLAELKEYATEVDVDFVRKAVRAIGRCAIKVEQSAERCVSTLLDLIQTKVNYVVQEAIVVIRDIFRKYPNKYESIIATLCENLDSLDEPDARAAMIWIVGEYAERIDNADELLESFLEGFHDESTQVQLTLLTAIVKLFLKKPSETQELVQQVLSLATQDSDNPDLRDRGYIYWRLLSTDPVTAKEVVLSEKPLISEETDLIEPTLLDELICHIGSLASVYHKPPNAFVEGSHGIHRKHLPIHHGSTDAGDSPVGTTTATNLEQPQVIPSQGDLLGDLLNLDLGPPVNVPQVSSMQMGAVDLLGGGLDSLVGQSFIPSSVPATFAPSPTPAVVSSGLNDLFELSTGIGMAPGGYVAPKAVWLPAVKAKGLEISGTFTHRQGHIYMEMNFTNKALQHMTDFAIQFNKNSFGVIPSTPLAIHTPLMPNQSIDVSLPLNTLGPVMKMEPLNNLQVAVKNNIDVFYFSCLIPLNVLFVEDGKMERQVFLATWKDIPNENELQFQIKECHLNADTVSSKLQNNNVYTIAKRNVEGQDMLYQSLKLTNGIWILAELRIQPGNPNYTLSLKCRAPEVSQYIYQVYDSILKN

Take `CCOc1ccc(C(=O)C(C)=O)c(OCC)c1`: the percent of DMSO control GFP in experiment [1] is 101% (inactive). Besides, the GFP response vs DMSO in [2] was 99.7% (inactive); in experiment [4], 100% (inactive). Further, the percent response of DMSO control in experiment [3] was 104% (inactive). In addition, the GFP response, % of DMSO in experiment [5] was 105% (inactive). The double positive events in experiment [6] was 64.3%. Further, the vesicle binding response in experiment [6] is 211% (inactive). Also, the results for the inhibition in [7], in experiment [11] and in [15] were -1.09% (inactive), -2.17% (inactive) and 19% (inactive), respectively. The superoxide response (% of plate) in [8] is 105% (inactive). In addition, the aptamer binding inhibition in experiment [9] is 2% (inactive). Moreover, the response in [10] is -2.34% (inactive); in experiment [12], 1.92% (inactive). Also, the binding (% of control) in [13] is 97% (inactive). Besides, the efflux inhibition (fraction of control) in experiment [14] was -0.02 (inactive). Moreover, the differentiation response in [16] is -13.3% (inactive).

On to `COCCCN1C(=O)/C(=C\c2cccs2)C(C(=O)OC)=C1C`, for which the percent of DMSO control GFP in experiment [1] was 99.9% (inactive). Also, the GFP response vs DMSO in experiment [2] is 106% (inactive); in experiment [4] it was 120% (inactive). Moreover, the percent response of DMSO control in experiment [3] was 92.9% (inactive). In experiment [5], the GFP response, % of DMSO is 99.4% (inactive). This compound came in with a double positive events in experiment [6] of 57.8%. For the same compound, the vesicle binding response in experiment [6] is 4220% (inactive). For the same compound, the values for the inhibition in experiment [7], in experiment [11] and in [15] were 6.4% (inactive), -12% (inactive) and 5% (inactive), respectively. The superoxide response (% of plate) in experiment [8] was 113% (inactive). The aptamer binding inhibition in [9] was 2% (inactive). Also, the values for the response in experiment [10] and in experiment [12] were -6.32% (inactive) and 10.8% (inactive), respectively. The binding (% of control) in experiment [13] was 102% (inactive). In experiment [14], the efflux inhibition (fraction of control) was -0.06 (inactive). Further, the differentiation response in experiment [16] was -20% (inactive).

`C/C(=N\NC(=O)C1(C)CC1(Br)Br)c1ccc([N+](=O)[O-])cc1` (stereo not given): the percent of DMSO control GFP in [1] is 105% (inactive). In addition, the values for the GFP response vs DMSO in experiment [2] and in experiment [4] were 99.3% (inactive) and 85.5% (inactive), respectively. In experiment [3], the percent response of DMSO control was 105% (inactive). The GFP response, % of DMSO in [5] is 104% (inactive). This compound displayed a double positive events in experiment [6] of 65.3%. For the same compound, the vesicle binding response in experiment [6] was 390% (inactive). Moreover, the inhibition in [7] was -0.45% (inactive); in experiment [11], -5.83% (inactive); in [15], 1% (inactive). For the same compound, the superoxide response (% of plate) in experiment [8] was 83.6% (inactive). Further, the aptamer binding inhibition in experiment [9] was 6% (inactive). In addition, the response in experiment [10] was -9.52% (inactive); in [12], 26.1% (active). The binding (% of control) in experiment [13] was 98.5% (inactive). Moreover, in [14], the efflux inhibition (fraction of control) was -0.17 (inactive). For the same compound, the differentiation response in [16] is 13.9% (inactive).

As for `C[N+](C)(C)CCCCCCCCCC[N+](C)(C)C`, the percent of DMSO control GFP in experiment [1] was 94.4% (inactive). Also, the GFP response vs DMSO is 129% (inactive) in experiment [2] and 77% (inactive) in experiment [4]. In addition, the percent response of DMSO control in experiment [3] was 103% (inactive). Moreover, the GFP response, % of DMSO in experiment [5] was 87% (inactive). In addition, the double positive events in experiment [6] amounted to 70%. Also, the vesicle binding response in [6] was 208% (inactive). For the same compound, the inhibition in experiment [7] was 3.55% (inactive); in experiment [11], -6.99% (inactive); in experiment [15], 12% (inactive). Also, the superoxide response (% of plate) in experiment [8] is 100% (inactive). The aptamer binding inhibition in experiment [9] is 5% (inactive). The response in experiment [10] is -10.3% (inactive); in experiment [12] it was 0.2% (inactive). Further, in experiment [13], the binding (% of control) is 101% (inactive). Further, the efflux inhibition (fraction of control) in experiment [14] is -0.56 (inactive). In addition, the differentiation response in [16] was 1.64% (inactive).

For `CCCCOc1ccc(CC(=O)NO)cc1`, the percent of DMSO control GFP in [1] was 87.8% (inactive). The GFP response vs DMSO in [2] was 113% (inactive); in experiment [4], 75.9% (inactive). The percent response of DMSO control in experiment [3] was 106% (inactive). In addition, the GFP response, % of DMSO in experiment [5] was 75% (inactive). For the same compound, the double positive events in experiment [6] came out at 48.1%. In addition, in experiment [6], the vesicle binding response was 214% (inactive). Besides, the inhibition was -3.24% (inactive) in experiment [7], 3.29% (inactive) in experiment [11] and 9% (inactive) in [15]. In addition, in [8], the superoxide response (% of plate) is 121% (inactive). Further, in experiment [9], the aptamer binding inhibition is -2% (inactive). Besides, the figures for the response in experiment [10] and in experiment [12] were -26.1% (inactive) and 1.03% (inactive), respectively. The binding (% of control) in experiment [13] was 104% (inactive). The efflux inhibition (fraction of control) in experiment [14] was 0.09 (inactive). In [16], the differentiation response was 2.46% (inactive).
